11 compounds from the supplement of paper PMC12669032 can be followed below.

A number with no mark means an inactive call.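 How the source made its calls: active = AUC reduced over 20% with Padj below 0.05 in at least 2 of 3 replicates; inactive = otherwise.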

The subject of the assay is Coprococcus comes. The assay is described as follows: growth AUC relative to DMSO control (median of replicates) (fraction); higher = more growth (less inhibition), active = hit call of the paper. The note with it: 20 µM; 24 h. In outline:
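Gut bacterial monocultures were grown anaerobically at 37 °C in mGAM, starting at OD600 0.05, with 20 µM compound (1% DMSO) in round-bottom 96-well plates under pierced gas-permeable seals. OD600 was read hourly for 24 h. Area under the growth curve (minimum OD set to 0) was normalised to the plate median of DMSO controls, or to row and column medians on the industrial chemical plate. The value is the median of three biological replicates grown on separate days.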
Regarding `O=C(O)C1(O)c2ccccc2-c2ccc(Cl)cc21` (stereo unspecified), the “growth AUC” value was 0.972.

On to `O=C(O)C(F)(F)C(F)(F)C(F)(F)C(F)(F)C(F)(F)C(F)(F)C(F)(F)F`, for which the “growth AUC” value is 1.02.

`COP(=O)(OC)OC=C(Cl)Cl`: the “growth AUC” value is 1.03.

Regarding `CCCN(CC)CC1COC2(CCC(C(C)(C)C)CC2)O1` (stereo unspecified), the “growth AUC” value was 0.993.

Consider `CCOP(=O)(SC(C)CC)N1CCSC1=O` (stereo unspecified), for which the “growth AUC” value was 1.

In the case of `O=NN(CCO)CCO`, the “growth AUC” value was 1.01.

On to `CSc1nc(N=[N+]=[N-])nc(NC(C)C)n1`, for which the “growth AUC” value is 0.963.

Consider `COP(=O)(OC)Oc1ccc(S(C)=O)c(C)c1` (stereo unspecified), for which the “growth AUC” value was 1.01.

As to `O=C(Nc1ccccc1)N(Cc1ccc(Cl)cc1)C1CCCC1`, the “growth AUC” value is 0.94.

As for `CC(C)OC(=O)C(C(=O)OC(C)C)=C1SCCS1`, the “growth AUC” value was 1.06.

Consider `CCC(C)[C@H]1O[C@]2(C=C[C@@H]1C)C[C@@H]1C[C@@H](C/C=C(\C)[C@@H](O[C@H]3C[C@H](OC)[C@@H](O[C@H]4C[C@H](OC)[C@@H](O)[C@H](C)O4)[C@H](C)O3)[C@@H](C)/C=C/C=C3\CO[C@@H]4[C@H](O)C(C)=C[C@@H](C(=O)O1)[C@]34O)O2.CO[C@H]1C[C@H](O[C@H]2[C@H](C)O[C@@H](O[C@@H]3/C(C)=C/C[C@@H]4C[C@@H](C[C@]5(C=C[C@H](C)[C@@H](C(C)C)O5)O4)OC(=O)[C@@H]4C=C(C)[C@@H](O)[C@H]5OC/C(=C\C=C\[C@@H]3C)[C@]54O)C[C@@H]2OC)O[C@@H](C)[C@@H]1O` (stereo partly specified), for which the “growth AUC” value is 0.99.
